For assay [1], the system named is Plasmodium falciparum Sir2 (PF13_0152, Sir2A). Nature of the assay: Plasmodium falciparum Sir2A binding compounds – biochemical, small-molecule microarray, 635 nm fluorescence, primary screen (AID 1098).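 Also: score merges spot fluorescence intensity with its signal-to-noise ratio.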 To be noted: fluorescence 635 nm, higher = more signal.
Assay [2] in a line: probe aDKK1 binding to arrayed compounds – biochemical, biotinylated probe, 635/667 nm fluorescence, primary screen (AID 1099).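 Also: score merges 667nm spot fluorescence with signal to noise across triplicate slides.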 To be noted: small-molecule microarray, higher = more signal.
The nature of assay [3]: probe aCHRDL2 binding to arrayed compounds – biochemical, biotinylated probe, 635/667 nm fluorescence, primary screen (AID 1100). To be noted: small-molecule microarray, higher = more signal.
A short description of assay [4]: change in splice reporter luminescence, either direction, cell-based, HEK293, spliceosome inhibition project, primary screen (AID 1101).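 Also: HEK293 cells carrying a splicing-competent luciferase reporter gene; test concentration not given here.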 To be noted: HEK293 splicing luciferase reporter, 24 h, higher = more signal, called active from +8 up or from −8 down.
Assay [5] deals with Fibroblast growth factor 10 (Homo sapiens) (UniProt O15520). Nature of the assay: compounds binding fibroblast growth factor 10 – biochemical, small-molecule microarray, 635 nm fluorescence, primary screen (AID 1102). Particulars: FGF10 binding, fluorescence 635 nm, higher = more signal.
Chain of Fibroblast growth factor 10 (Homo sapiens) (O15520 whole entry, looked up): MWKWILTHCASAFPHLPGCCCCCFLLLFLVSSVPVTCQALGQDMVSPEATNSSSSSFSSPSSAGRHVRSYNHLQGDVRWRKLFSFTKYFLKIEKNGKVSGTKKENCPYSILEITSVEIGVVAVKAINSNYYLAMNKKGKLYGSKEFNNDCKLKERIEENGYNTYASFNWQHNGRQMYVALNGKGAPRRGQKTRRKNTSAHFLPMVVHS
Assay [6] deals with glycogen synthase kinase-3 (GSK3A per assay name; protocol says GSK3B). Nature of the assay: compounds binding glycogen synthase kinase-3 – biochemical, small-molecule microarray, 635 nm fluorescence, GSK3A, primary screen (AID 1103). Also: the record names both GSK3A and GSK3B. Particulars: fluorescence 635 nm, higher = more signal.
For assay [7], the target named is Epidermal growth factor receptor (Homo sapiens) (UniProt P00533). As to the kind of experiment: compounds binding epidermal growth factor receptor – biochemical, small-molecule microarray, 635 nm fluorescence, primary screen (AID 1104).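 Also: score merges 667 nm emission intensity with spot signal to noise over triplicate slides.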 Particulars: EGFR binding, higher = more signal.
Chain of Epidermal growth factor receptor (Homo sapiens) (P00533 whole entry, looked up): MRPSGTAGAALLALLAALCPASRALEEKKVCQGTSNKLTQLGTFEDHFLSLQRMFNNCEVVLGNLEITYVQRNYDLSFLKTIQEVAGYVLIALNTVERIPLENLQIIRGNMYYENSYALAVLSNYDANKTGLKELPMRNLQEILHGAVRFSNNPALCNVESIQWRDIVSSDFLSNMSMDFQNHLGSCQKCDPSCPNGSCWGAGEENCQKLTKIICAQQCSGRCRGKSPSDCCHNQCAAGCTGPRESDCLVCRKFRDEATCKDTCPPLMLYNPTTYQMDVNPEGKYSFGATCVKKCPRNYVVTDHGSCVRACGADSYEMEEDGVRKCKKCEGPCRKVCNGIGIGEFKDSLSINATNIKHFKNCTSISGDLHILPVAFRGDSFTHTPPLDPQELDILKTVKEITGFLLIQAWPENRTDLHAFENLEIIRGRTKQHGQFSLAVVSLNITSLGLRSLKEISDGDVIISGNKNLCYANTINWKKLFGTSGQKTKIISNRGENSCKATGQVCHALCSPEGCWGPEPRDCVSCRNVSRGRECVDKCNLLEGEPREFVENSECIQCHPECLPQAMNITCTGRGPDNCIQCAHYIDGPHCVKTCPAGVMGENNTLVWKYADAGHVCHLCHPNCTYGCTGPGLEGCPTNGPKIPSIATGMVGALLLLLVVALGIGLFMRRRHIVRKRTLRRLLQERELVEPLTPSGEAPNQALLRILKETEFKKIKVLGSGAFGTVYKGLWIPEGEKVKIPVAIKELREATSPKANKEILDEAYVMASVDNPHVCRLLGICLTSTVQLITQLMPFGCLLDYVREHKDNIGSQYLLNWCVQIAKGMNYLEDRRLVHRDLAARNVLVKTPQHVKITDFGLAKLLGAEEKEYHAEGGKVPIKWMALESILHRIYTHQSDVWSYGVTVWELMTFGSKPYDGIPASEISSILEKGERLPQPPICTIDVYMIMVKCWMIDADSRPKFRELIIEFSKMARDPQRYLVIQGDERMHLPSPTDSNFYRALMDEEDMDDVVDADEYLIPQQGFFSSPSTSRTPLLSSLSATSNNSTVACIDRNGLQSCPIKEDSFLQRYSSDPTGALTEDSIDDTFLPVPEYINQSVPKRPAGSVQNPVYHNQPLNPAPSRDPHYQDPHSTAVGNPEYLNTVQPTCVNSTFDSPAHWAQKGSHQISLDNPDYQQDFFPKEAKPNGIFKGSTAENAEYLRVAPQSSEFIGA
Assay [8] deals with Follistatin-related protein 3 (Homo sapiens) (UniProt O95633). As to the kind of experiment: compounds binding follistatin-related protein 3 – biochemical, small-molecule microarray, 635 nm fluorescence, primary screen (AID 1105).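 Also: score merges emission near 667 nm and signal to noise per printed spot across three slides.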 Particulars: FSTL3 binding, higher = more signal.
Chain of Follistatin-related protein 3 (Homo sapiens) (O95633 whole entry, looked up): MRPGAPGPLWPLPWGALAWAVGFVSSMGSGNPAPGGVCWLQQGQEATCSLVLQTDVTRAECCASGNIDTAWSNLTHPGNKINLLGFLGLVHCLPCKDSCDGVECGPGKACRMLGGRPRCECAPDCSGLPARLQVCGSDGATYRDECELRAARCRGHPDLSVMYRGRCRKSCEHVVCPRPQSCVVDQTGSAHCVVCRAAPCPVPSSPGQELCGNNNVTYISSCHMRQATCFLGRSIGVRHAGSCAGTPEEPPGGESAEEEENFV
For assay [9], the target named is Dickkopf-related protein 1 (Homo sapiens) (UniProt O94907). As to the kind of experiment: small molecules binding DKK1 protein – biochemical, small-molecule microarray, 635 nm fluorescence scan, primary screen (AID 1106).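 Also: score merges emission near 667 nm with signal to noise over three replicate slides.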 To be noted: higher = more signal.
Chain of Dickkopf-related protein 1 (Homo sapiens) (O94907 whole entry, looked up): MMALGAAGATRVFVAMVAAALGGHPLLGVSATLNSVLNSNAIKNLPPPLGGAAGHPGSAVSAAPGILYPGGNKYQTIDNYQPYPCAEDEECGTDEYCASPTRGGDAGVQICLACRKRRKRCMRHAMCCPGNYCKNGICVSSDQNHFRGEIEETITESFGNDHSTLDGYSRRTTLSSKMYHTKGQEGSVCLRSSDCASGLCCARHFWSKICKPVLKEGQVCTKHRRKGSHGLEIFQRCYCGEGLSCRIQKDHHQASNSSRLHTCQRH
The test system of assay [10] is Inhibin beta A chain (activin A). Nature of the assay: small molecules binding activin A – biochemical, small-molecule microarray, 635 nm fluorescence scan, primary screen (AID 1107).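 Also: mouse activin A protein probed at 4.33 µg/mL on printed slides; score merges bound-protein fluorescence near 667 nm with spot signal-to-noise.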 Particulars: INHBA, higher = more signal.
Assay [11] has as its system Human papillomavirus type 1a protein E7 (residues 44-93). As to the kind of experiment: small molecules binding HPV E7 44-93 – biochemical, small-molecule microarray, residues 44-93, 635 nm fluorescence, primary screen (AID 1108).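 Also: E7 fragment applied at 1 µg/mL in TBST for 1 h at 4 C; score combines spot fluorescence with its signal to noise ratio.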 To be noted: fluorescence 635 nm, higher = more signal.
Assay [12] in a line: hepatitis C replication reporter changes, two-sided – Huh7 cells, luciferase reporter, HCV replication inhibitor project, primary screen (AID 1109).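 Also: huh7 hepatoma cells harbouring a luciferase neomycin HCV replicon reporter; luciferase luminescence as measure of HCV replicon replication; test concentration not given here.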 To be noted: Huh7 HCV replicon luciferase reporter, 48 h; higher = more signal.
The target in assay [13] is Left-right determination factor 2 (Homo sapiens) (UniProt O00292). As to the kind of experiment: small molecules binding LEFTY2 protein – biochemical, small-molecule microarray, 635 nm fluorescence scan, primary screen (AID 1110). To be noted: higher = more signal.
Chain of Left-right determination factor 2 (Homo sapiens) (O00292 whole entry, looked up): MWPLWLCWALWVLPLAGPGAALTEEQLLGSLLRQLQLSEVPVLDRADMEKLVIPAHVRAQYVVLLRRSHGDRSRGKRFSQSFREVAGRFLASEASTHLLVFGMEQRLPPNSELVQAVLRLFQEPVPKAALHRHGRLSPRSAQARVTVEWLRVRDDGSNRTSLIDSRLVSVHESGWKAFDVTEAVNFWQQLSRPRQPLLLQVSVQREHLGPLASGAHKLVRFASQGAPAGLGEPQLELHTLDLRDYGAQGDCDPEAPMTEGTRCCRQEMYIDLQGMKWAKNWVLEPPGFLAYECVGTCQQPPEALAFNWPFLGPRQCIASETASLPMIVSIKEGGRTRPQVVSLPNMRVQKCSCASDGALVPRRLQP
Assay [14] concerns the target Calmodulin-1 (Homo sapiens) (UniProt P0DP23). As to the kind of experiment: small molecules binding calmodulin-1 with EGTA – biochemical, small-molecule microarray, Cy5-labelled CALM1, profiling panel (AID 1111).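 Also: labelled calmodulin applied in Tris saline Tween buffer holding calcium plus EGTA and DTT.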 To be noted: Cy5-CALM1 binding fluorescence, higher = more signal.
The target is the same in assay [15]. As to the kind of experiment: small molecules binding Ca-loaded calmodulin-1 – biochemical, small-molecule microarray, Cy5-labelled CALM1, plus calcium, artefact control for SMM control-protein annotation, profiling panel (AID 1112).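 Also: score merges spot fluorescence with signal to noise from triplicate slides.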 Particulars: Cy5-CALM1 binding fluorescence, higher = more signal.
The nature of assay [16]: probe aWnt5a binding to arrayed compounds – biochemical, biotinylated probe, 635/667 nm fluorescence, primary screen (AID 1113).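 Also: score merges 667 nm fluorescence intensity with signal-to-noise per printed feature.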 Particulars: small-molecule microarray, higher = more signal.
The nature of assay [17]: probe aShh binding to arrayed compounds – biochemical, biotinylated probe, 635/667 nm fluorescence, primary screen (AID 1114).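 Also: probe is biotin-labelled aShh protein from a stem cell growth factor screen; measures binding of labelled protein to compounds printed on the slide; score merges feature fluorescence at 667 nm with signal-to-noise.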 Particulars: small-molecule microarray, higher = more signal.
The nature of assay [18]: probe aNog binding to arrayed compounds – biochemical, biotinylated probe, 635/667 nm fluorescence, primary screen (AID 1115).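 Also: probe is biotinylated aNog protein used at 0.15 µg/mL for 1 h at 4 C; z-score combines 667 nm fluorescence of each spot with its signal to noise.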 Particulars: small-molecule microarray, higher = more signal.
In assay [19] the target is Torsin-1A-interacting protein 1 (Homo sapiens) (UniProt Q5JTV8). As to the kind of experiment: compound microarray binding of lysate hLAP1 – cell lysate, small-molecule microarray, COS7 lysate, 635/667 nm fluorescence, primary screen (AID 1116). Particulars: 635 nm fluorescence, higher = more signal.
Chain of Torsin-1A-interacting protein 1 (Homo sapiens) (Q5JTV8 whole entry, looked up): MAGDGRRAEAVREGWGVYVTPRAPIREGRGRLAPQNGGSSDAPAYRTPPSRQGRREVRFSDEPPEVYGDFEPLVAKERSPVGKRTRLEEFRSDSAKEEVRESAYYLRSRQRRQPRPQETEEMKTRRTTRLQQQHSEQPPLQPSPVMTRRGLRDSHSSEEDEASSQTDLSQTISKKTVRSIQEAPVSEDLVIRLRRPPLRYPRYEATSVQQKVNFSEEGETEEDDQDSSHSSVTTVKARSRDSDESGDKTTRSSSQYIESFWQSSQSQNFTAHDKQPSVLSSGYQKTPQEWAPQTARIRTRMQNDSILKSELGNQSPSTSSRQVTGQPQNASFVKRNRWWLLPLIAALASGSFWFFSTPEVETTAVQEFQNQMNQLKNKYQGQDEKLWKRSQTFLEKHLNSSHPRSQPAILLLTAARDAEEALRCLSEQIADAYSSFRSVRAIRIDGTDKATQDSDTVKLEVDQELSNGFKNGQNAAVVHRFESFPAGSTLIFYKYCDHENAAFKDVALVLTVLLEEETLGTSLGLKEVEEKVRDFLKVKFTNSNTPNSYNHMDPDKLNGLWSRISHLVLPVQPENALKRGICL
The target in assay [20] is Alpha-bungarotoxin (Bungarus multicinctus) (UniProt P60615). Nature of the assay: compounds binding labelled alpha-BTX control protein – biochemical, small-molecule microarray, Alexa647 label, 635/667 nm fluorescence, artefact control for SMM control protein annotation, profiling panel (AID 1117). Particulars: alpha-BTX-A647 binding fluorescence, higher = more signal.
Chain of Alpha-bungarotoxin (Bungarus multicinctus) (P60615 whole entry, looked up): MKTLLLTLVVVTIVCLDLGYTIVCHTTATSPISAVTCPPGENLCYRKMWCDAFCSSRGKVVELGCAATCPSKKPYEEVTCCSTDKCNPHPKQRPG

Activity calls are given as the source filed them.

In the case of `C=CCNC(=O)[C@H]1[C@@H]2C(=O)O[C@@H](c3ccccc3)[C@@H](c3ccccc3)N2[C@@H](c2ccc(OCCO)cc2)[C@]12C(=O)Nc1ccc(C#Cc3ccc(OC)cc3)cc12`, the composite z-score in [1] is 1.34; in [2], 0.626; in assay [3], 0.632; in assay [5], 1.23; in [6] it was 1.33; in [7], 0.486. Besides, the composite z-score in assay [8] is 1.17; in assay [9], 0.736; in assay [10], -0.274; in [11] it was 1.02; in [13], 0.699; in assay [14], 0.573. Also, the composite z-score is 0.787 in [15]; 0.104 in [16]; 0.465 in assay [17]; -0.403 in [18]; 1.1 in assay [19]; 1.71 in assay [20]. In addition, the values for the z-score in assay [4] and in assay [12] were -0.258 (inactive) and -2.18, respectively.
`COc1cc(CO)cc(I)c1O[C@H]1C=C(C(=O)NCCO)C[C@@H](N(CCN2CCOCC2)C(=O)C2CCCO2)[C@@H]1O` (stereo not given in full): the composite z-score is 0.226 in assay [1]; -0.309 in assay [2]; -0.521 in assay [3]; 0.322 in assay [5]; 0.507 in [6]; 0.488 in assay [7]. Also, the composite z-score in [8] is 0.152; in [9], 0.516; in [10], 0.356; in assay [11], 0.35; in [13], 0.445; in assay [14] it was -0.292. Also, the composite z-score is -0.671 in assay [15]; -0.0606 in [16]; -0.0769 in assay [17]; -0.248 in [18]; 0.11 in assay [19]; -0.197 in assay [20]. In addition, the values for the z-score in assay [4] and in assay [12] were 0.0133 (inactive) and 0.109, respectively.
Take `[N-]=[N+]=NCc1ccccc1C[C@]1(C(=O)N2CCCCC2)COC(c2ccc(OCCCO)cc2)=N1`: the composite z-score in assay [1] came out at 0.314; in [2], 0.0279; in [3] it was 0.552; in assay [5], 0.786; in assay [6], 1.02; in assay [7], 1.1. In addition, the composite z-score in [8] was 0.636; in assay [9], 0.221; in assay [10] it was -0.297; in assay [11] it was 0.288; in assay [13], 0.227; in [14] it was 0.103. For the same compound, the composite z-score in assay [15] is -0.171; in [16] it was -0.255; in [17], 0.262; in assay [18] it was -0.694; in assay [19], 2.29; in assay [20] it was 0.49. For the same compound, the z-score is 0.0234 (inactive) in [4] and -2.57 in [12].
In the case of `CC[C@@H](O[Si](C#C[Si](C(C)C)(C(C)C)C(C)C)(C(C)C)C(C)C)c1cn([C@H](CO)Cc2ccccc2)nn1`, the composite z-score is 0.954 in [1]; -0.331 in assay [2]; -0.592 in assay [3]; 0.675 in [5]; 0.566 in [6]; 0.236 in [7]. Moreover, the composite z-score was 0.675 in assay [8]; 0.39 in assay [9]; -0.092 in assay [10]; 1.02 in assay [11]; 0.498 in [13]; 0.229 in assay [14]. Moreover, the composite z-score in assay [15] is -0.24; in assay [16], -0.148; in assay [17] it was -0.0769; in [18], 0.184; in assay [19], 0.739; in [20], 0.167. Also, the z-score in assay [4] is 0.131 (inactive); in assay [12], -0.126.
Turning to `COc1ccc(C(=O)Nc2ccc(CN3C(=O)[C@@]4(O[C@@H](CC(=O)N(CCO)Cc5ccccc5)[C@H]([Si](C)(C)c5ccc(OC)cc5)[C@H]4C)c4ccccc43)cc2)cc1`, the composite z-score in [1] was 0.901; in assay [2], -0.0966; in assay [3], -0.351; in [5], 0.201; in assay [6], -0.185; in [7] it was 0.7. For the same compound, the composite z-score in [8] was 0.335; in assay [9], 0.502; in assay [10], 0.432; in assay [11] it was -0.471; in assay [13], 0.444; in assay [14], 0.655. Moreover, the composite z-score is -0.0779 in assay [15]; -0.14 in assay [16]; -0.341 in assay [17]; -0.31 in assay [18]; 0.121 in assay [19]; 0.331 in assay [20]. Besides, the z-score in assay [4] was -1.78 (inactive); in assay [12] it was -3.92.
In the case of `COCCOC(=O)N1C(=O)[C@@]2(c3cc(C#CCNC(N)=O)ccc31)[C@H](c1ccc(O)cc1)N1[C@H](c3ccccc3)[C@H](c3ccccc3)OC(=O)[C@H]1[C@@H]2C(=O)N1CCc2cc(OC)c(OC)cc2C1`, the composite z-score in [1] is 0.391; in assay [2] it was 0.206; in assay [3], 0.493; in assay [5] it was 1.19; in assay [6] it was -0.447; in assay [7], 0.292. In addition, the composite z-score was 1.2 in assay [8]; 0.372 in [9]; 0.899 in assay [10]; 1.31 in assay [11]; 0.266 in assay [13]; 0.111 in assay [14]. Besides, the composite z-score in assay [15] was 0.118; in [16], 0.586; in assay [17], -0.167; in assay [18], -0.25; in assay [19], 0.712; in assay [20], 0.857. The figures for the z-score in [4] and in assay [12] were -1.41 (inactive) and -0.281, respectively.

For the origin of these results see PubChem BioAssay.
